# Test results published in PubChem BioAssay (Tox21).
# Several values for one entry are separate records, joined by “and”; a condition that tells them apart may be missing. Identical values can stand only once. A number with no mark means an inactive call. Results filed as inconclusive are left out. Where a call stands in place of a potency, no number is given. Activity calls are given as the source filed them. Unless noted, the call rests on the fitted dose curve; in most records, active means well fitted curve in the direction sought with a large enough effect in the repeat runs; inconclusive means weak or mixed curves; inactive means no such curve, though single readings can be large; an effect the other way counts as inactive or inconclusive.
# What was measured:
# [1] = target: Androgen receptor (Homo sapiens) (UniProt P10275); assay: qHTS assay to identify small molecule antagonists of the androgen receptor (AR) signaling pathway (AID 743035; active means well fitted inhibition curve with a large enough effect in the signal ratio in the repeat runs, not every such curve was filed as active; the % refers to the signal ratio; further: potency means the concentration at half of the fitted maximal effect)
# Method in brief: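 AR-bla HEK293 reporter cells; 4 h settle at 37C/5% CO2; compound + R1881 agonist, 16 h at 37C; LiveBLAzer B/G FRET substrate 2 h RT; fluorescence intensity read. qHTS format.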
# [2] = target: Androgen receptor (Homo sapiens) (UniProt P10275); assay: qHTS assay to identify small molecule agonists of the androgen receptor (AR) signaling pathway (AID 743036; active means well fitted activation curve with a large enough effect in the signal ratio in the repeat runs, with a control signal flat, not every such curve was filed as active; the % refers to the signal ratio; further: potency means the concentration at half of the fitted maximal effect)
# Method in brief: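 Quantitative HTS of the Tox21 10K library in HEK293 cells bearing a stably integrated UAS-controlled beta-lactamase reporter. Compound exposure lasted 16 h at 37C. Reporter activity was detected by FRET substrate fluorescence after 2 h at room temperature.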
# [3] = target: Androgen receptor (Homo sapiens) (UniProt P10275); assay: qHTS assay to identify small molecule agonists of the androgen receptor (AR) signaling pathway using the MDA cell line (AID 743040; further: nearly all actives have a fitted effect of over 20% in size; further: potency means the concentration at half of the fitted maximal effect)
# Method in brief: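 Testing was done with the MDA-kb2 AR-luc line, a human breast carcinoma stably transfected with MMTV-luciferase containing AR and GR response elements. Cells were exposed 16 h at 37C before ONE-Glo luminescence detection.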
# [4] = target: Androgen receptor (Homo sapiens) (UniProt P10275); assay: qHTS assay to identify small molecule antagonists of the androgen receptor (AR) signaling pathway using the MDA cell line (AID 743042; further: nearly all actives have a fitted effect of over 55% in size; further: potency means the concentration at half of the fitted maximal effect)
# Method in brief: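 MDA-kb2 breast carcinoma cells carrying MMTV-luciferase (AR/GR responsive) were co-treated with compounds and the agonist R1881 for 16 h at 37C. Inhibition read as ONE-Glo luminescence; CellTiter-Fluor fluorescence measured in parallel for cytotoxicity.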
# [5] = target: Peroxisome proliferator-activated receptor gamma (Homo sapiens) (UniProt P37231); assay: qHTS assay to identify small molecule agonists of the peroxisome proliferator-activated receptor gamma (PPARg) signaling pathway (AID 743094; active means well fitted activation curve with a large enough effect in the signal ratio in the repeat runs, not every such curve was filed as active; the % refers to the signal ratio)
# Method in brief: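 HEK293H PPARg-bla cells, 5 h settle at 37C/5% CO2; compound (DMSO) 17 h, 37C; B/G FRET substrate 1 h RT; fluorescence intensity read-out. qHTS format.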
# [6] = target: Nuclear receptor subfamily 1 group I member 2 (Rattus norvegicus) (UniProt Q9R1A7); assay: Rat pregnane X receptor (rPXR) activation by small molecules, qHTS assay (AID 1346983); conditions: rPXR luciferase reporter cells, One-Glo luminescence, 24 h; max activation: active compounds read high; further: nearly all actives have a fitted effect of over 20% in size
# Method in brief: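 Cell-based rPXR activation assay: rPXR cells, 2,000 per well, rested 5hr at 37 C, then exposed to compounds in DMSO for 24 hr at 37 C. Luciferase activity read by One-Glo luminescence after 30 min at room temperature.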
# [7] = target: Nuclear receptor subfamily 1 group I member 2 (Homo sapiens) (UniProt O75469); assay: Human pregnane X receptor (PXR) activation by small molecules, qHTS assay (AID 1346985); further: nearly all actives have a fitted effect of over 40% in size; further: potency means the concentration at half of the fitted maximal effect
# Method in brief: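 DPX-2 cells (HepG2 co-transfected with a PXR response element and a CYP3A4-promoter luciferase construct) were seeded at 2,000 per well, rested 5 hr at 37C, then exposed to DMSO-dissolved compounds for 24 hr. Activation was read as luciferase luminescence.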
# [8] = target: Glucocorticoid receptor (Homo sapiens) (UniProt P04150); assay: qHTS assay to identify small molecule antagonists of the glucocorticoid receptor (GR) signaling pathway (AID 720692; active means well fitted inhibition curve with a large enough effect in the signal ratio in the repeat runs, not every such curve was filed as active; the % refers to the signal ratio; further: potency means the concentration at half of the fitted maximal effect)
# Method in brief: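 Read-out: beta-lactamase FRET substrate fluorescence, 2 h at room temperature, in HeLa cells stably carrying a GRE-driven bla reporter. Compounds were co-incubated with 5 nM dexamethasone agonist (final) for 18 h at 37 C.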
# [9] = target: Nuclear receptor subfamily 1 group I member 2 (Homo sapiens) (UniProt O75469); assay: CYP3A4 induction through human pregnane X receptor (PXR) by small molecules, qHTS assay (AID 1346984); further: nearly all actives have a fitted effect of over 40% in size; further: potency means the concentration at half of the fitted maximal effect
# Method in brief: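 HepG2-derived DPX-2 line carrying PXR plus a CYP3A4-promoter luciferase reporter; cells plated 5 hr, compound-exposed 24 hr at 37C. CYP3A4 activity probed with 3uM (final) Luciferin-IPA for 3hr, then luciferase read after One-Glo.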
# [10] = qHTS assay for identifying genotoxic compounds that show differential cytotoxicity against isogenic chicken DT40 cell lines with known DNA damage response pathways - Rev3 mutant cell line (AID 743014); further: nearly all actives have a fitted effect of over 55% in size; further: potency means the concentration at half of the fitted maximal effect
# [11] = target: Estrogen receptor (Homo sapiens) (UniProt P03372); assay: qHTS assay to identify small molecule antagonists of the estrogen receptor alpha (ER-alpha) signaling pathway (AID 743069; active means well fitted curve in the direction sought with a large enough effect in the signal ratio in the repeat runs, not every such curve was filed as active; the % refers to the signal ratio)
# Method in brief: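 In this cell-based reporter format, GripTite HEK293 cells harbouring ER-alpha-UAS-bla were grown overnight with 2% charcoal-stripped FBS, dosed with DMSO-dissolved compounds, then challenged with 17beta-estradiol. After 18 hr at 37C, beta-lactamase activity was detected by FRET fluorescence.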
# Chain of Androgen receptor (Homo sapiens) (P10275 whole entry, looked up): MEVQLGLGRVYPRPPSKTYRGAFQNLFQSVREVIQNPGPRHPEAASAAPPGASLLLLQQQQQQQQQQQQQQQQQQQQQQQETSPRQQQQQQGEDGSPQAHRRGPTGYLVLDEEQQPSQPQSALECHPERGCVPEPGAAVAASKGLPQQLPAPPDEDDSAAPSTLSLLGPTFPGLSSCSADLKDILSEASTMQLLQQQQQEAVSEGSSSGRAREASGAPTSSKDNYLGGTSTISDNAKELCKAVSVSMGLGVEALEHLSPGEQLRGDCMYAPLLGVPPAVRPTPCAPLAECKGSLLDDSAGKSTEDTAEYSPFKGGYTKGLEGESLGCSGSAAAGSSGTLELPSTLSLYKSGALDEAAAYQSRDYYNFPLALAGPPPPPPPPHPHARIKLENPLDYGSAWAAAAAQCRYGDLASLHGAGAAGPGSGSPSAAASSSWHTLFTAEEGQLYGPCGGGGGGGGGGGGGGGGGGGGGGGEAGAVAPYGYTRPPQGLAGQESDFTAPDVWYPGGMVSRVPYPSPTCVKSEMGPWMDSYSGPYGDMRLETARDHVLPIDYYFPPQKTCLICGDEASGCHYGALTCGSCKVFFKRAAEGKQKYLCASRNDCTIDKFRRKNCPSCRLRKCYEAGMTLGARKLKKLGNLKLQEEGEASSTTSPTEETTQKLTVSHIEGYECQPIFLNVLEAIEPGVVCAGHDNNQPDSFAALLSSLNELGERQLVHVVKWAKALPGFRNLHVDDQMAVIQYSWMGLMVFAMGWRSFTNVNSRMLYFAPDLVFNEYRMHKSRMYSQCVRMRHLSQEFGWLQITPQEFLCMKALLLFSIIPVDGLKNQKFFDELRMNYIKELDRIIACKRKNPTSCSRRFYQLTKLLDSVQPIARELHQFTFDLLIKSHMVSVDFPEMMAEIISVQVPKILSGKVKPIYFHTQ
# Chain of Glucocorticoid receptor (Homo sapiens) (P04150 whole entry, looked up): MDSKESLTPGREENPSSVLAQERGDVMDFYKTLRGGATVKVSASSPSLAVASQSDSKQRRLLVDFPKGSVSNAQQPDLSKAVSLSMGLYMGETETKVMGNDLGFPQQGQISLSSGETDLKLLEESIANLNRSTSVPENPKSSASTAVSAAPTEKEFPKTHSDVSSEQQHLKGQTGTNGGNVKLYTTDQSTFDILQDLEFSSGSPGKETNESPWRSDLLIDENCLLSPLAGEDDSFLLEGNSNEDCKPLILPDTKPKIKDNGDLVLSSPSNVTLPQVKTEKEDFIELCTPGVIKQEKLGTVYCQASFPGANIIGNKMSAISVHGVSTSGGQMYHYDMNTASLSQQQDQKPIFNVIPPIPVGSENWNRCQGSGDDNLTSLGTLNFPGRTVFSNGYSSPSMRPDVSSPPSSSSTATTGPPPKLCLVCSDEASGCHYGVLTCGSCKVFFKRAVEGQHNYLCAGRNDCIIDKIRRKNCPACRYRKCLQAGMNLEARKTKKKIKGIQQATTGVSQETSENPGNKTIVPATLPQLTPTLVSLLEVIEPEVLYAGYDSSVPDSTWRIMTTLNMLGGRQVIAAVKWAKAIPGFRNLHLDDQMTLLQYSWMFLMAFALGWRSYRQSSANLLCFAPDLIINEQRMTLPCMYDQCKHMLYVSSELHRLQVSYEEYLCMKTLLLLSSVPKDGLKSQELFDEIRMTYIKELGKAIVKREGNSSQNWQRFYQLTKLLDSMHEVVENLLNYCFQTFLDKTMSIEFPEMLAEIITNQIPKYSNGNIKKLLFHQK
# Chain of Estrogen receptor (Homo sapiens) (P03372 whole entry, looked up): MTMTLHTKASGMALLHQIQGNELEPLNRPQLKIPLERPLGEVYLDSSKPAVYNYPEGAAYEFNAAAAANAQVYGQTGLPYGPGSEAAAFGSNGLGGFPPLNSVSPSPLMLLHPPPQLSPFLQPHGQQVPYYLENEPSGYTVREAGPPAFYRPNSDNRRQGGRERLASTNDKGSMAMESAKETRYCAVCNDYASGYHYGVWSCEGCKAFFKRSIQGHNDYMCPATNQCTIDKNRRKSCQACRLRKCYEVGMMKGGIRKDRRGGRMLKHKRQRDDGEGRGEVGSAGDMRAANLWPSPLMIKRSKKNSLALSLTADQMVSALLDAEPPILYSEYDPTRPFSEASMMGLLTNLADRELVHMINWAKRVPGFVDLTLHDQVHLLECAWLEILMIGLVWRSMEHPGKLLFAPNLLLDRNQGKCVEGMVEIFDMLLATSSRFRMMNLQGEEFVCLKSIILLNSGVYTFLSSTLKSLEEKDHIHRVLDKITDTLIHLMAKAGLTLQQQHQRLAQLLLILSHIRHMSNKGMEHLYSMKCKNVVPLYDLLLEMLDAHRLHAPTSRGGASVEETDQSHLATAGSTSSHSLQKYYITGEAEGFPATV
# Chain of Peroxisome proliferator-activated receptor gamma (Homo sapiens) (P37231 whole entry, looked up): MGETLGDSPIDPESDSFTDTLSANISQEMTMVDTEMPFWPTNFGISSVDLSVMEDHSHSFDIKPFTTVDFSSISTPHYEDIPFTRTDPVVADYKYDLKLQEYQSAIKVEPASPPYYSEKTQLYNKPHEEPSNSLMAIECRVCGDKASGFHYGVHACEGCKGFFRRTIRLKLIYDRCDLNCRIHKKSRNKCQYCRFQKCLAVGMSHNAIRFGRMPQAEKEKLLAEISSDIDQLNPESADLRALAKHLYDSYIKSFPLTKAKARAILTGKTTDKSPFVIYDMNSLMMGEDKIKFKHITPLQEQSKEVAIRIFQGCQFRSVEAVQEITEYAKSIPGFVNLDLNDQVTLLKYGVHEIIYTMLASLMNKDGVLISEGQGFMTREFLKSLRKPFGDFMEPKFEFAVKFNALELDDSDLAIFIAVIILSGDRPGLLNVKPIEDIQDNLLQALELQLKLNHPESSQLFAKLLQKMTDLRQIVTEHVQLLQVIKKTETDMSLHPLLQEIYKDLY
# Chain of Nuclear receptor subfamily 1 group I member 2 (Rattus norvegicus) (Q9R1A7 whole entry, looked up): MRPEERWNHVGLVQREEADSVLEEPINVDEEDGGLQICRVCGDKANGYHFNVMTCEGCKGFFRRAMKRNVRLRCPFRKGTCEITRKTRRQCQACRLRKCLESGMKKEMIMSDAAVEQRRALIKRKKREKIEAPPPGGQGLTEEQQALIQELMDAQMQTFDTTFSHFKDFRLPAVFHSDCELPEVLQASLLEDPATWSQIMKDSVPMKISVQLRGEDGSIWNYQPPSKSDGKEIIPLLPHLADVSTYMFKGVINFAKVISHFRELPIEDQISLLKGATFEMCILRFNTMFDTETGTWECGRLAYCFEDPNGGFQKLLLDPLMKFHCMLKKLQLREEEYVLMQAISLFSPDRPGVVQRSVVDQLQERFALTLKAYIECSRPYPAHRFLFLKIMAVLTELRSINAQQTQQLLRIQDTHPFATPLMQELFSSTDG
smiles,measurement,setting,value
CCN(CC)C(=O)N[C@H]1C[C@@H]2c3cccc4[nH]cc(c34)C[C@H]2N(C)C1,Potency,[1],inactive
same,Potency,[2],inactive
same,Potency,[3],inactive
same,Potency,[4],inactive
same,Potency,[5],inactive
same,max activation,[6],-1.74%
same,Potency,[7],25.1 µM (active)
C=C[C@H]1CN2CC[C@H]1C[C@H]2[C@H](OC(=O)OCC)c1ccnc2ccc(OC)cc12,Potency,[8],inactive
same,Potency,[5],inactive
same,Potency,[9],inactive
C/C=C(\CC)C(=O)NC(N)=O,Potency,[8],inactive
same,Potency,[10],inactive
same,Potency,[11],inactive
same,Potency,[5],inactive
N#CC(C#N)=Cc1cc(O)c(O)c(O)c1,Potency,[10],26.6 µM (active)
same,Potency,[3],inactive
same,Potency,[4],inactive
same,Potency,[5],inactive
C[C@]12CCC(=O)C[C@@H]1CC[C@@H]1[C@@H]2CC[C@@]2(C)[C@H]1CC[C@]2(C)O,Potency,[8],8.49 µM (active)
same,Potency,[10],inactive
same,Potency,[5],inactive
COC(=O)[C@@H]1[C@H]2CC[C@@H](C[C@H]1OC(=O)c1ccccc1)N2C,Potency,[10],inactive
same,Potency,[1],inactive
same,Potency,[2],inactive
same,Potency,[3],inactive
same,Potency,[4],inactive
same,Potency,[5],inactive
same,Potency,[9],inactive
same,Potency,[7],inactive
CN[C@@]1(c2ccccc2Cl)CCCCC1=O,Potency,[8],inactive
same,Potency,[10],inactive
same,Potency,[5],inactive
C[C@@H](Cc1ccccc1)NCCC(c1ccccc1)c1ccccc1,Potency,[10],5.07 µM (active)
same,Potency,[11],inactive
same,Potency,[9],12.6 µM (active)
O=C1OC2(c3cc(Br)c(O)cc3Oc3c2cc(Br)c(O)[c]3[Hg])c2ccccc21 (stereo not given),Potency,[8],inactive
same,Potency,[10],11.4 µM (active)
same,Potency,[11],inactive
same,Potency,[5],inactive
same,Potency,[9],inactive
same,Potency,[7],inactive
CN1CC[C@@]23CCCC[C@@H]2[C@@H]1Cc1ccc(O)cc13,Potency,[2],inactive
same,Potency,[3],26.6 µM (active)
same,Potency,[4],inactive
same,Potency,[5],inactive
CC(=O)[C@@]1(O)CC[C@H]2[C@@H]3CCC4=CC(=O)CC[C@]4(C)C3(F)[C@@H](O)C[C@@]21C (stereo not given in full),Potency,[5],inactive
C[C@]12CC[C@@H]3c4ccc(OC(=O)N(CCCl)CCCl)cc4CC[C@H]3[C@@H]1CC[C@@H]2OP(=O)(O)O,Potency,[8],inactive
same,Potency,[1],10.7 µM (active) and 19 µM (active)
same,Potency,[3],5.31 µM (active) and 10.6 µM (active)
same,Potency,[4],inactive
same,Potency,[5],inactive
O=C(O)CCCO,Potency,[8],inactive
same,Potency,[10],inactive
same,Potency,[1],inactive
same,Potency,[2],inactive
same,Potency,[3],inactive
same,Potency,[4],inactive
COC(=O)[C@H]1[C@@H](OC(=O)c2ccccc2)C[C@@H]2CC[C@H]1N2C,Potency,[1],inactive
same,Potency,[2],inactive
same,Potency,[3],inactive
same,Potency,[4],inactive
same,Potency,[11],inactive
CC(N)Cc1ccc2c(c1)OCO2 (stereo not given),Potency,[10],inactive
O=C1C[C@@H]2OCC=C3CN4CC[C@]56c7ccccc7N1[C@H]5[C@H]2[C@H]3C[C@H]46 (tested in a mixture with another compound),Potency,[10],inactive
Clc1ccc(C(Cn2ccnc2)OCc2csc3c(Cl)cccc23)c(Cl)c1 (stereo not given),Potency,[8],inactive
same,Potency,[3],inactive
same,Potency,[9],3.98 µM (active)
CCCSc1cc(OC)c(CCN)cc1OC,Potency,[8],inactive
same,Potency,[1],6.55 µM (active)
same,Potency,[3],inactive
same,Potency,[4],inactive
same,Potency,[5],inactive
CC(C)[C@H]1C(=O)N2CCC[C@H]2[C@]2(O)O[C@](NC(=O)[C@@H]3C[C@@H]4c5cccc6[nH]cc(c56)C[C@H]4N(C)C3)(C(C)C)C(=O)N12,Potency,[10],29.8 µM (active)
same,Potency,[11],inactive
C[C@]12CC[C@H](O)C[C@H]1CC[C@@H]1[C@@H]2CC[C@]2(C)[C@@H](c3ccc(=O)oc3)C[C@H]3O[C@]132,Potency,[10],13.3 µM (active)
same,Potency,[1],6.01 µM (active)
same,Potency,[4],21.1 µM (active)
same,Potency,[9],5.01 µM (active)
same,Potency,[7],3.98 µM (active)
Oc1ccc2c3c1O[C@H]1[C@@H](O)C=C[C@H]4[C@H](C2)NCC[C@@]341,Potency,[10],inactive
O=C1CN=C(c2ccccc2)c2cc(Cl)ccc2N1,Potency,[8],23.9 µM (active)
same,Potency,[11],inactive
same,Potency,[5],inactive
CC(C)C[C@H]1C(=O)N2CCC[C@H]2[C@]2(O)O[C@](NC(=O)[C@@H]3C[C@@H]4c5cccc6[nH]cc(c56)C[C@H]4N(C)C3)(C(C)C)C(=O)N12,Potency,[10],23.7 µM (active)
same,Potency,[11],inactive
C=CCC1([C@@H](C)CCC)C(=O)NC(=O)NC1=O,Potency,[8],inactive
CCNC1(c2cccs2)CCCCC1=O (stereo not given),Potency,[8],inactive
same,Potency,[10],inactive
same,Potency,[11],inactive
same,Potency,[5],inactive
O=c1ccc2cc(O[C@@H]3O[C@H](CO)[C@@H](O)[C@H](O)[C@H]3O)c(O)cc2o1,Potency,[2],9.1 µM (active)
same,Potency,[3],inactive
same,Potency,[4],inactive
C1CN(P2(N3CC3)=NP(N3CC3)(N3CC3)=NP(N3CC3)(N3CC3)=N2)CCO1 (stereo not given),Potency,[10],0.168 µM (active)
same,Potency,[11],inactive
CN1C(=O)CC(=O)N(c2ccccc2)c2cc(Cl)ccc21,Potency,[8],inactive
same,Potency,[10],inactive
same,Potency,[11],inactive
same,Potency,[5],inactive
same,Potency,[9],inactive
c1ccc(C2(N3CCCC3)CCCCC2)cc1,Potency,[10],8.41 µM (active)
same,Potency,[9],1.58 µM (active)
same,Potency,[7],5.01 µM (active)
C[C@@H]1[C@@H]2Cc3ccc(O)cc3[C@@]1(C)CCN2CC1CC1,Potency,[8],inactive
same,Potency,[10],inactive
same,Potency,[1],inactive
same,Potency,[2],inactive
same,Potency,[3],inactive
same,Potency,[4],inactive
same,Potency,[5],inactive
CNC(C)CC1CCCCC1 (stereo not given),Potency,[8],inactive
same,Potency,[1],inactive
same,Potency,[2],inactive
same,Potency,[3],inactive
same,Potency,[4],inactive
same,Potency,[5],inactive
c1ccc2c(c1)Sc1ccccc1N2C[C@@H]1CN2CCC1CC2,Potency,[8],inactive
same,Potency,[10],inactive
same,Potency,[5],inactive
COc1cc([C@@H]2c3cc4c(cc3[C@@H](O)[C@H]3COC(=O)[C@H]23)OCO4)cc(OC)c1O,Potency,[10],0.266 µM (active)
same,Potency,[11],inactive
C[C@@H](N)C(=O)c1ccccc1,Potency,[8],inactive
same,Potency,[10],inactive
same,Potency,[1],inactive
same,Potency,[2],inactive
same,Potency,[3],inactive
same,Potency,[4],inactive
same,Potency,[5],inactive
CCC1(c2ccccc2)C(=O)NC(=O)N(C)C1=O (stereo not given),Potency,[8],inactive
same,Potency,[7],inactive
